# Experimental data: PubChem BioAssay (EPA / NIEHS)
# Values joined by “and” are separate entries in the source; they are usually repeats but may differ in a detail not shown here. Equal values may be shown once. Where a structure was tested more than once in an assay, its records may differ in their call. Active and inactive are the calls of the source. Rule for the calls: active = hit-call score of the fitted dose curve at least 0.9, where 1 is the maximum; inactive = score below 0.9.
# Read-out: E-selectin (Homo sapiens) (UniProt P16581)
# Assay: BSK_3C_Eselectin: BioMAP Diversity Plus: 3C Assay for Eselectin Biomarker Activity (AID 2283015)
# Settings: primary human endothelial cells (HUVEC); actives raise or lower the signal
# Method: BSK_3C is a cell-based, multiplexed-readout assay that uses umbilical vein endothelium, a human vascular primary cell, with measurements taken at 24 hours after chemical dosing in a 96-well plate.BSK_3C_Eselectin is an assay component measured in the BSK_3C assay. It measures E-selectin antibody related to regulation of gene expression using ELISA technology.Data from the assay component BSK_3C_Eselectin was analyzed into 1 assay endpoint. This assay endpoint, BSK_3C_Eselectin, was analyzed with bidirectional fitting relative to DMSO as the negative control and baseline of activity. Using a type of binding reporter, gain or loss-of-signal activity can be used to understand changes in the signaling as they relate to the gene SELE. Furthermore, this assay endpoint can be referred to as a primary readout, because this assay has produced multiple assay endpoints where this one serves a signaling function. To generalize the intended target to other relatable targets, this assay endpoint is annotated to the cell adhesion molecules intended target family, where the subfamily is selectins.
# The levels of cell surface (or secreted, indicated by the prefix "s") biomarker endpoints were measured by ELISA. Overt cytotoxicity to cells in confluent adherent cultures (all systems other than the BT system) was assessed by measuring total protein levels using sulforhodamine B (SRB) staining in parallel cultures at the time of biomarker measurements, indicated as SRB endpoints. For proliferation assays for adherent cell types, individual cell types are cultured at sub-confluence and relative cell numbers quantified by SRB staining at time points optimized for each system (48 h: 3C and CASM3C systems; 72 h: BT and HDF3CGF systems; 96 h: SAg system). SRB was performed by staining cells with 0.1% SRB after fixation with 10% TCA and reading wells at 560 nm.Viability and proliferation of PBMC (T cells) was quantified by Alamar Blue reduction for the SAg and BT systems. For PBMC viability (referred to as PBMC Cytotoxicity within the assay endpoint names), cells were plated (75,000/well in a 96-well plate) and then chemical samples added for 1 h before addition of activators, SEB and TSST-1 (20 ng/mL final concentration each). Cells were incubated for 90 h. Then, Alamar Blue (20 uL/well) (Invitrogen, Cat DAL1100) was added for 6 h, and the plates were read with a fluorescence microplate reader at 546/580 nm (excitation/emission). For PBMC proliferation, cells were plated and activated as above but incubated for only 16 h prior to addition of Alamar Blue. Plates were read after 6 h.
# Chain of E-selectin (Homo sapiens) (P16581 whole entry, looked up): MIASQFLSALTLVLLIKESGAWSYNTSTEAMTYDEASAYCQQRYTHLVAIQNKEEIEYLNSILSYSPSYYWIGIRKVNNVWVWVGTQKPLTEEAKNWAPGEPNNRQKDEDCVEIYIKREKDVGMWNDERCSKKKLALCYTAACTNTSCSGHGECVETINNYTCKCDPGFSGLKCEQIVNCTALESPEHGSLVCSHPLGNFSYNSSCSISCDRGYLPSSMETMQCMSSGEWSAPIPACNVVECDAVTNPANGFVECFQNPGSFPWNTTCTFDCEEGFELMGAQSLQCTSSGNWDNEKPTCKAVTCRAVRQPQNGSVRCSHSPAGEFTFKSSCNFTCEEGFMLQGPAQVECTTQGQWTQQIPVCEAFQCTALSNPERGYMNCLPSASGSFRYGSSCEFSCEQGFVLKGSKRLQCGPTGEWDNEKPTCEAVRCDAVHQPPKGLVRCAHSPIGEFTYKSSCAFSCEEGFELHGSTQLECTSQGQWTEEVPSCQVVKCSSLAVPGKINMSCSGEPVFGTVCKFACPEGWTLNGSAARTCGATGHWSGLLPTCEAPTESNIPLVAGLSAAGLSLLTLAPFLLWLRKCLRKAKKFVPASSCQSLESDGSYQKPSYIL
Compound,AC50,outcome
CCCCCCCCCCCC,20 µM (active),inactive
O=C(O)CCC(F)(F)C(F)(F)C(F)(F)C(F)(F)C(F)(F)F,–,inactive
Cc1ccc(N=Nc2c(O)ccc3ccccc23)c(C)c1,–,inactive
CCOC(=O)CN[C@@H](C(=O)N1CC[C@H]1C(=O)NCc1ccc(/C(N)=N/O)cc1)C1CCCCC1,–,inactive
NC(=NCCCCCCN=C(N)/N=C(\N)Nc1ccc(Cl)cc1)/N=C(\N)Nc1ccc(Cl)cc1,7.27 µM (active),–
CS(=O)(=O)c1ccc([C@@H](CC2CCCC2)C(=O)Nc2cnccn2)cc1Cl,–,inactive
O=C(NO)c1ccccc1,–,inactive
O=C1c2ccc(O)c(O)c2C(=O)c2c(O)ccc(O)c21,–,inactive
OCC(CO)(CBr)CBr,–,inactive
O=S(=O)(O)C(F)(F)C(F)(F)C(F)(F)C(F)(F)C(F)(F)C(F)(F)C(F)(F)C(F)(F)C(F)(F)C(F)(F)F,10.2 µM (active),inactive
COc1cc(OC)nc(NC(=O)NS(=O)(=O)Nc2ccccc2C(=O)N(C)C)n1,–,inactive
CC(C)(C)c1ccc(O)c(O)c1,3.97 µM (active),–
C=CC(C)(CCC=C(C)C)OC(C)=O (stereo not given),32.1 µM (active),–
O=P(O)(O)CCC(F)(F)C(F)(F)C(F)(F)C(F)(F)C(F)(F)C(F)(F)C(F)(F)C(F)(F)F,–,inactive
CCCCc1oc2ccccc2c1C(=O)c1cc(I)c(OCCN(CC)CC)c(I)c1,24.1 µM (active),–
CCCCCc1ccc(O)cc1,13.5 µM (active),–
CN(Cc1cnc2nc(N)nc(N)c2n1)c1ccc(C(=O)N[C@@H](CCC(=O)O)C(=O)O)cc1,–,inactive
Clc1ccc(Nc2nnc(Cc3ccncc3)c3ccccc23)cc1,2.36 µM (active),–
Cc1cccc2c1ccc1ccccc12,–,inactive

Compound,AC50,outcome
COC1=CC(=O)C[C@@H](C)[C@]12Oc1c(Cl)c(OC)cc(OC)c1C2=O,–,inactive
Oc1ccc(Cc2ccccc2O)cc1,–,inactive
CN(C)c1ccc(C(=C2C=CC(=[N+](C)C)C=C2)c2ccccc2)cc1,0.205 µM (active),–
CC1=NN(c2ccccc2)C(=O)C1,–,inactive
C=CC(=C)CC/C=C(\C)CCC=C(C)C,–,inactive
O=C1NS(=O)(=O)c2ccccc21,–,inactive
OCCN1CN(CCO)CN(CCO)C1,34.1 µM (active),–
O=C(c1ccccc1)c1ccccc1,–,inactive
CCCCC=O,–,inactive
O=C(O)C(F)(F)OC(F)(F)C(F)(F)OC(F)(F)C(F)(F)OC(F)(F)C(F)(F)C(F)(F)C(F)(F)F,49.6 µM (active) and 49 µM (active),–
O=C(CCCN1CCC(O)(c2ccc(Cl)cc2)CC1)c1ccc(F)cc1,–,inactive
CCCCC(CC)C(=O)OCCOCCOCCOCCOC(=O)C(CC)CCCC (stereo not given),13.6 µM (active),–
OCC(F)(F)C(F)(F)C(F)(F)C(F)(F)C(F)(F)C(F)(F)C(F)(F)C(F)(F)C(F)(F)C(F)(F)C(F)(F)F,–,inactive
CC(=O)Nc1ccc(O)cc1,–,inactive
CN(CCO)S(=O)(=O)C(F)(F)C(F)(F)C(F)(F)C(F)(F)C(F)(F)C(F)(F)C(F)(F)C(F)(F)F,–,inactive
CN(C)CCOC(c1ccccc1)c1ccccc1,–,inactive
CCC(C)c1ccccc1O (stereo not given),–,inactive
CCCCCCCCCCCCOS(=O)(=O)O,–,inactive
O=C(NCc1ncc(C(F)(F)F)cc1Cl)c1c(Cl)cccc1Cl,–,inactive
